Laboratory results: PubChem BioAssay (NCI)
This is part of a sample that, as a whole, favours compounds with a hit. Of some 83,000 tested, about 20% had one in any assay.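 The endpoint reported here, percent growth, reads 100 for growth as untreated, 0 for no net growth and -100 for all cells dead.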 Calls of active or inactive are those of the source. How the source made its calls: active means growth percent below 10; inactive means the rest.

Tested on: OVCAR-3 ovarian
Assay: NCI-60 one-dose screen, 48 h (100 = growth as untreated, 0 = no growth, -100 = all killed)
Conditions: 10 µM unless noted

Compound | growth
C=C(C)[C@@H]1CC[C@]2(COC(=O)c3cccnc3)CC[C@]3(C)[C@H](CC[C@@H]4[C@@]5(C)CCCN(C(=O)c6cccnc6)C(C)(C)[C@@H]5CC[C@]43C)[C@@H]12 | 32.9% (inactive)
C=C1C(=O)O[C@H]2[C@H]1CC/C(CNC(=O)/C=C/c1cc(OC)c(OC)c(OC)c1)=C\CC[C@@]1(C)O[C@@H]21 | -57.5% (active)
O=S(=O)(c1ccc(NCSc2nc3ccccc3s2)cc1)c1ccc(NCSc2nc3ccccc3s2)cc1 | 97.7% (inactive)
COc1ccc(S(=O)(=O)Oc2ccc(-c3sc4cc(OS(=O)(=O)c5ccc(OC)cc5)ccc4c3C(=O)c3ccc(OCCN4CCCCC4)cc3)cc2)cc1 | 100% (inactive)
Nc1nc(N)c2c(n1)NC(c1cccc(Nc3ccnc4cc(C(F)(F)F)ccc34)c1)CC(c1ccc(Cl)cc1)=N2 (stereo not given) | 26.6% (inactive)
COC(=O)[C@H]1Cc2c([nH]c3ccccc23)[C@H](c2ccc3c(c2)OCO3)N1 | 99.7% (inactive)
[2H]C([2H])([2H])Oc1c(F)cccc1/C=C/C(=O)/C=C(O)/C=C/c1cccc(F)c1OC([2H])([2H])[2H] | 108% (inactive)
C=C(C)[C@@H]1CCC[C@]2(C(=O)OC)CC[C@]3(C)[C@@H](CC[C@@H]4[C@@]5(C)CCCNC(C)(C)[C@@H]5CC[C@]43C)[C@@H]12 | 74.4% (inactive)
O=C(Nc1ncc(Cc2ccccc2)s1)c1ccc2c(c1)OCCO2 | -11.3% (active)
COc1ccc(-c2cc(-c3ccc(Nc4nc(Nc5ccc(Cl)cc5)nc(Nc5ccc(Cl)cc5)n4)cc3)no2)cc1 | 71.1% (inactive)
CNC(=O)c1cc(Oc2ccc3nc(NC(=O)NC(C)C)sc3c2)ccn1 | 97.4% (inactive)
O=C1NCCS(=O)(=O)/C1=C\C=C\c1cccc(C(F)(F)F)c1 | 22.2% (inactive)
NCCNc1ccc([N+](=O)[O-])cc1 | 134% (inactive)
Clc1ccc2c(NCCCn3cnc4c(N5CCCC5)nc(Cl)nc43)ccnc2c1 | 101% (inactive)
O=C(/C=C/c1ccc(Cl)cc1)c1ccc(Nc2ccnc3cc(Cl)ccc23)cc1 | 86.5% (inactive)
Oc1c(Cl)cc(Cl)c2ccc(CN3CCNCC3)nc12 | 42.9% (inactive)
O=C1c2ccccc2C(=O)c2cc(Cn3c[n+](Cc4ccc5ccccc5c4)c4ccccc43)ccc21 | 34.9% (inactive)
CC(C)(C#N)c1cc(C(=O)Nc2cc(Nc3ncccc3-c3ncnc4nc[nH]c34)ccc2F)cc(C(F)(F)F)c1 | 70.1% (inactive)
CC(C)n1cc(C2=C(c3cccc4ccccc34)C(=O)NC2=O)c2cc(Br)ccc21 | 20.7% (inactive)
O=CN1N=C(c2cccc(Nc3ccncc3)c2)CC1c1ccc2c(c1)OCO2 (stereo not given) | 99.6% (inactive)

Compound | growth
CC(=O)Cc1nsc(NC(=O)c2cc(-c3cc(Cl)ccc3Cl)oc2C)n1 | 110% (inactive)
O=C(O)COc1ccc(F)cc1 | 107% (inactive)
CC(Cc1cccc2ccccc12)C(N)=O (stereo not given) | 113% (inactive)
NC(=N\N=C/c1ccc(Cl)cc1Cl)/C(N)=N\N=C/c1ccc(Cl)cc1Cl | 21.5% (inactive)
CCOC(=O)CC1C(CNC(=O)NC)OC(n2cnc3c(NC(=O)Nc4ccccc4)ncnc32)C1O[Si](C)(C)C(C)(C)C (stereo not given) | 79.6% (inactive)
CCc1ccc(Cc2cnc(NC(=O)c3cc(C)oc3C)s2)cc1 | 16.7% (inactive)
CNc1nc2ncc(-c3c(C)noc3C)cc2n1Cc1ccccc1 | 47.2% (inactive)
CCCCC1=C(Br)C(=O)c2ncccc2C1=O | 57.1% (inactive)
Cc1ccc2nc(/C=C/c3ccc(N(C)C)cc3)cc(C)c2c1 | -2.23% (active)
CCN(CC)c1ccc(/C=N/NC(=O)c2ccccc2Nc2ccnc(C(F)(F)F)c2)c(O)c1 | 36.7% (inactive)
COc1cc2ncnc(Nc3ccc(S(=O)(=O)Nc4cc(C)on4)cc3)c2cc1OCCCN1CCOCC1 | 113% (inactive)
COc1ccc(-c2cc(-c3ccc(N(C)C)cc3)nc(NC(=O)c3cccnc3)n2)cc1 | 106% (inactive)
CC(=O)/C(Br)=C/c1ccc(Br)o1 | 23.5% (inactive)
N#CC1=C(N)Oc2c(ccc3cccnc23)C1c1ccccc1 (stereo not given) | -6.82% (active)
CCCS(=O)(=O)Nc1cccc(Nc2ncnc3cc(NC(=O)CCl)ccc23)c1Cl | -85.3% (active)
COC(=O)c1nc(-c2ccc(C)cc2)oc1N1CCOCC1 | 107% (inactive)
Cc1ccc(S(=O)(=O)N(CCC(=O)O)c2ccccc2)cc1 | 110% (inactive)
Nc1ncc(-c2ccc3ncnc(N4CCc5cc(F)c(Cl)cc54)c3c2)cc1C(F)(F)F | 31.7% (inactive)
OC1CSSC1Cn1cnc2c(Nc3ccc(F)c(Cl)c3)ncnc21 (stereo not given) | 68.5% (inactive)
COc1cc2c(c(OC)c1OC)C(=O)CC(c1cccc(C(=O)Nc3ccc(Br)cc3)c1)O2 (stereo not given) | 65% (inactive)
